Measurements taken from PubChem BioAssay (NCI).
Compounds without any hit were thinned out: in the full panel of roughly 83,000, 20% have a hit.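 Step 1: grow cells in 96-well plates. Step 2: add test compound at a single concentration. Step 3: incubate 48 h. Step 4: record percent growth.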 Values without a mark were called inactive. Activity calls are given as the source filed them. How the source made its calls: active means growth percent below 10; inactive means the rest.

Tests used:
Test in all cases: NCI-60 one-dose screen, 48 h (100 = growth as untreated, 0 = no growth, -100 = all killed)
Conditions in all cases: 10 µM unless noted
NCI-H23 lung = test system: NCI-H23 lung
NCI-H226 lung = test system: NCI-H226 lung
NCI-H322M lung = test system: NCI-H322M lung
HOP-62 NSCLC = test system: HOP-62 NSCLC
NCI-H460 lung = test system: NCI-H460 lung
HOP-92 NSCLC = test system: HOP-92 NSCLC
NCI-H522 lung = test system: NCI-H522 lung
A549/ATCC NSCLC = test system: A549/ATCC NSCLC
786-0 renal = test system: 786-0 renal
COLO 205 colon = test system: COLO 205 colon
DU-145 prostate = test system: DU-145 prostate
MALME-3M melanoma = test system: MALME-3M melanoma
MDA-MB-231 breast = test system: MDA-MB-231 breast
RXF 393 renal = test system: RXF 393 renal
SF-268 CNS = test system: SF-268 CNS
SF-295 CNS = test system: SF-295 CNS
SF-539 CNS = test system: SF-539 CNS
UACC-257 melanoma = test system: UACC-257 melanoma
M14 melanoma = test system: M14 melanoma
K-562 leukemia = test system: K-562 leukemia

SMILES | growth (NCI-H23 lung) | growth (NCI-H226 lung) | growth (NCI-H322M lung) [%] | growth (HOP-62 NSCLC) | growth (NCI-H460 lung) | growth (HOP-92 NSCLC) | growth (NCI-H522 lung) | growth (A549/ATCC NSCLC) | growth (786-0 renal) | growth (COLO 205 colon) | growth (DU-145 prostate) | growth (MALME-3M melanoma) | growth (MDA-MB-231 breast) | growth (RXF 393 renal) | growth (SF-268 CNS) | growth (SF-295 CNS) | growth (SF-539 CNS) | growth (UACC-257 melanoma) | growth (M14 melanoma) | growth (K-562 leukemia)
O=c1ccccc(-c2ccc(Br)cc2)c1O | 13.9% | 18.2% | 21.1 | 10.6% | 2.75% (active) | 58% | 19.2% | 11% | 8.52% (active) | 22.7% | 20.3% | 10.6% | 32.9% | 46.2% | 12.8% | 17.9% | -0.947% (active) | 1.13% (active) | -10.8% (active) | 
COc1cccc2c1C(=O)c1c(O)c3c(c(O)c1C2=O)C[C@](O)(C(=O)CO)C[C@H]3O[C@@H]1C[C@@H](NC(=O)CCCN(C)C2(c3ccc(F)cc3)CC3CCC2C3)[C@H](O)[C@@H](C)O1 (stereo not given in full) | -59.7% (active) | 65.2% | 49.1 | 58.5% | -86.8% (active) | 48.7% | -82.7% (active) | -80.1% (active) | -94.2% (active) | -76.2% (active) | -48.4% (active) | -83.2% (active) | -76.4% (active) | -95.8% (active) | -82.4% (active) | -92.9% (active) | -81.6% (active) | -26.9% (active) | -86.8% (active) | 
CC/C=C\C/C=C\C[C@H]1C/C=C2/C(=O)C=C[C@@H]2C/C=C\CCC(=O)O1 | 12.1% | -36.1% (active) | 45.3 | -1.49% (active) | -4.43% (active) | -11.8% (active) | -69.9% (active) | 2.89% (active) | -43.7% (active) | -29.9% (active) | 23.2% | 29.6% | 19.3% | -71.3% (active) | 21% | 3.94% (active) | -25.5% (active) | -13.3% (active) | 7.48% (active) | 
NC(N)=N/N=C(/c1ccccc1)c1ccc(F)cc1 | 3.78% (active) | 8.06% (active) | 39.3 | 19.7% | 6.84% (active) | -16.9% (active) | -44.8% (active) | -15.1% (active) | 18.6% | -47% (active) | -19.7% (active) | 36.5% | -18.9% (active) |  | 14.2% | 3.89% (active) | -33.5% (active) |  | -3.19% (active) | 
CCOC(=O)c1sc(Nc2ccc(Cl)cc2)nc1C | 19.3% | 21.9% | 53.4 | 28.3% | 19.3% | -20.9% (active) | -14.4% (active) | 15.2% | 25% | 11% | 35.5% | 36.7% | 1.04% (active) | 10.9% | 30% | 16.3% | 25.3% | 7.95% (active) | 12.9% | 
Cc1ccc(OC(=O)c2ccc(Cl)cc2)cc1 | 99.2% | 97.3% | 98.2 | 84.5% | 111% | 100% |  | 98.4% | 90.2% | 112% | 112% | 101% | 81.7% | 109% | 45.2% | 93.3% | 95% | 102% | 102% | 96.6%
CC(=O)c1cc2c(N)c(C(=O)Nc3ccccc3)sc2nc1C | 91.5% | 92% | 50.8 | 75.1% | 15.9% | 57.6% | 66.5% | 28.4% | 77.2% | 4.95% (active) | 75.5% | 89.2% | 85.1% | 85.1% | 93.1% | 64.2% | 72.5% | 68.4% | 43.5% | 
COc1ccc(NC(=O)c2ccc(/C=C/C(=O)c3ncc[nH]3)cc2)cc1 | 64.7% | 96.5% | 85.4 | 79.1% | 64% | 104% | 51.4% | 81.5% | 67.1% | 72.4% | 34.1% | 95.1% | 91.6% | 76.9% | 72.4% | 88.4% | 64.1% | 97.8% | 87.3% | 
NC(=NC1C2CC3CC(C2)CC1C3)Nc1ccc(I)cc1 (stereo not given) | 15.4% | 84.7% | 15.7 | 12.9% | 55.2% | 31.1% | 42.4% | 26.1% | 61% | -70.3% (active) | 20.4% | -17% (active) | 41.8% | 85.8% | 40.7% | 10.7% | 32% | 0.379% (active) | 2.98% (active) | 
O=C1C=C(O)C(=O)C(CC2=C(O)C(=O)C=C(O)C2=O)=C1O | 113% | 102% | 105 | 104% | 104% | 109% | 92.1% | 92% |  | 115% | 110% | 108% | 95.8% | 110% | 100% |  | 88.5% | 105% | 104% | 106%
Cc1cc2nc3[nH]c4ccccc4c3nc2cc1C | 99.6% | 96.1% | 98.7 | 94.2% | 93.8% | 67.2% | 94% | 87.2% | 79.3% | 88% | 79.4% | 76.6% | 64.4% |  | 74.6% | 102% | 70.7% |  | 101% | 
CN(C)[C@@H]1C(=O)C(C(=O)NCc2nc3[nH]cnc(=S)c3[nH]2)=C(O)[C@@]2(O)C(=O)C3=C(O)c4c(O)cccc4[C@@](C)(O)[C@H]3C[C@@H]12 | 58.7% | 49.5% | 37.9 | 18.4% | 63.8% | 25.2% | 33.3% | 101% | 19.6% | 88% | 42.6% | 69.4% | 47.5% |  | 76.1% | 27.1% | 31.8% |  | 9.8% (active) | 
C=C1c2nc3ccccc3n2C=C(c2cccc(Cl)c2)N1Cc1ccc(OC)cc1 | 29.4% | 94.1% | 44.6 | 41.2% | 4.58% (active) | 77.9% |  | 14.3% | 35.5% | 95% | 15.3% | 76.8% | 36.3% | 4.81% (active) | 21.7% | 2.35% (active) | -15% (active) | 34.4% | 22.3% | 0.532% (active)
COC(=O)c1ccc(Cn2cnc3c(N)ncnc32)cc1 | 103% | 106% | 106 | 97% | 115% | 92.1% | 69.6% | 104% | 114% | 109% |  |  | 87.7% | 102% | 114% | 109% | 92.1% | 116% | 110% | 89.4%
FC(F)(F)Oc1ccc2nc3nc4ccc[nH]c4cc3c2c1 | 64.7% | 57.2% | 71.6 | 58.4% | 46.2% | 84.7% | 75.3% | 64.5% | 46.4% | 95.4% | 87.7% | 93% | 74.2% | 76.7% | 82.3% | 98.2% | 84.8% | 103% | 96.2% | 
CC(=O)Oc1ccc(Cl)cc1CN(C(C)=O)C1CCCCC1 | 116% | 96.3% | 101 | 102% | 114% | 83.4% | 88.2% | 106% | 90% | 104% | 125% | 111% | 105% | 101% | 100% |  | 111% | 81.3% | 109% | 
